Assay in all cases: NCI-60 one-dose screen, 48 h (100 = growth as untreated, 0 = no growth, -100 = all killed)
What all share (conditions): 10 µM unless noted

For test [1], the system named is DU-145 prostate.
The subject of test [2] is K-562 leukemia.
Test [3] concerns MALME-3M melanoma.
Test [4] relates to MDA-MB-231 breast.
Test [5] deals with RXF 393 renal.
Test [6] has as its system SF-268 CNS.
Test [7] relates to SF-295 CNS.
Test [8] has as its system SF-539 CNS.
The subject of test [9] is UACC-257 melanoma.
Test [10] has as its system M14 melanoma.

Drawing on PubChem BioAssay (NCI), this text covers growth for 14 compounds.

Compounds without any hit were thinned out: in the full panel of roughly 83,000, 20% have a hit.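 Percent growth is the endpoint: 0 to 100 indicates growth inhibition (40 means 60% inhibition), 0 means no net growth, and negative values indicate cell death.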 A number with no mark means an inactive call. Active and inactive are the calls of the source. Rule for the calls: active = growth percent below 10; inactive = the rest.

Consider `O=C(Nc1ccc2c(c1)OCCO2)C(=O)c1c[nH]c2ccccc12`, for which the growth in [1] was 7.38% (active); in test [2], 12.2%; in test [3] it was 46.6%; in test [4], 28.9%; in [5], 24.3%; in [6], 46.1%. In addition, the growth is 23.8% in test [7], -6.87% (active) in [8], 70.7% in [9] and 19.9% in test [10].

In the case of `O=C(O)c1nc(-c2ccccc2)oc1N1CCOCC1`, the growth in [1] is 109%; in test [2] it was 94%; in [3], 120%; in test [4], 94.3%; in [5], 104%; in test [6], 98.3%. Moreover, the growth in [7] was 107%; in test [8] it was 115%; in test [9], 104%; in [10] it was 106%.

On to `O=c1[nH]c(-c2ccccc2)nc(CN2CCCCC2)c1O`, for which the growth in [1] was 113%; in test [2], 112%; in [3] it was 128%; in test [4] it was 102%; in test [5], 120%; in test [6] it was 105%. Also, the growth in [7] is 121%; in [8], 108%; in [9] it was 113%; in test [10] it was 108%.

Regarding `CC(C)CSc1nc(NN)c(C#N)c(-c2ccc(F)cc2)n1`, the growth in test [1] is 66.5%; in test [2], 58.8%; in [3] it was 95.5%; in [4], 86.8%; in [5] it was 79.3%; in [6], 62.6%. For the same compound, the growth was 44.7% in test [7], 65.9% in [8], 105% in [9] and 78.9% in test [10].

Take `c1ccc(Nc2nc(Nc3ccccc3)nc(Nc3ccccc3)n2)cc1`: the growth in [1] is 93.6%; in test [2], 92.7%; in test [3] it was 88.7%; in test [4], 79.2%; in test [5], 84.3%; in test [6], 106%. Also, the growth in test [7] was 69%; in test [8], 90.7%; in [9], 82.9%; in test [10], 89%.

Consider `C=C(C)[C@@H]1C[C@@H]2Cc3ccc(Cl)c(C)c3N1O2`, for which the growth in test [1] is 97.3%; in test [2] it was 91.3%; in test [3], 120%; in test [4], 91.5%; in test [5], 99.4%; in [6] it was 96.8%. The growth in test [7] was 95.4%; in test [8], 90.8%; in test [9], 90%; in test [10], 105%.

Consider `NC1N=C(SCC(=O)N2CCN(c3cc4c(cc3F)c(=O)c(C(=O)O)cn4C3CC3)CC2)NC(=O)/C1=C/c1ccc(Cl)cc1` (stereo not given), for which the growth in test [1] was 112%; in test [2], 99.2%; in test [3], 108%; in [4], 104%; in test [5], 110%; in test [6], 96.2%. Moreover, the growth in test [7] is 94.4%; in [8], 97.8%; in [9], 105%; in test [10], 104%.

For `COc1ccc(-c2nc(/C=C3/C(=O)Nc4ccc(F)cc43)c3ccccn23)cc1`, the growth in [1] is 102%; in test [2] it was 87.2%; in test [3], 130%; in [4] it was 89.2%; in test [5], 112%; in test [6] it was 107%. The growth is 140% in test [7], 117% in test [8], 102% in test [9] and 106% in test [10].

On to `NC1=NN(O)C2=CC([N+](=O)[O-])C=CC2=N1` (stereo not given), for which the growth was 114% in test [1]; 103% in [2]; 137% in [3]; 118% in test [4]; 115% in test [5]; 101% in test [6]. The growth in test [7] was 117%; in [8], 98.5%; in [9], 94.8%; in [10] it was 113%.

For the compound `CCc1ccc(-c2ccc(=O)n(-c3ccc(S(N)(=O)=O)cc3)n2)cc1`, the growth in test [1] was 59.6%; in test [2], 11%; in test [3], 35.6%; in [4] it was 66.8%; in test [5], -31.8% (active); in test [6], 42.1%. Also, the growth is 18.4% in test [7], 43.6% in test [8], 22.3% in test [9] and 17.7% in [10].

Take `CC(=O)Nc1ccc(/C=C/C(=O)c2ccccc2)cc1`: the growth was 86.6% in test [1]; 36.7% in [2]; 120% in test [3]; 104% in test [4]; 68.2% in test [5]; 89.1% in [6]. The growth was 106% in test [7], 96.6% in test [8], 89.3% in test [9] and 97.7% in test [10].

Take `COc1ccc2c(c1)C(c1cc(OC)c3c(c1)OCO3)C1=C(COC1=O)N2` (stereo not given): the growth in [1] is 3.41% (active); in test [2], 12%; in [3], 54.2%; in [4], 24.4%; in [5] it was -8.85% (active); in test [6], 32.2%. In addition, the growth is 1.56% (active) in [7], 5.62% (active) in test [8], 66.1% in test [9] and 5.65% (active) in test [10].

Turning to `Cc1ccc2[nH]c(=O)c3c(c2c1)Oc1ncn2nc(-c4ccco4)nc2c1C3c1ccc(Cl)cc1` (stereo not given), the growth was 98.5% in test [1]; 93.2% in test [2]; 96.3% in test [3]; 89.4% in test [4]; 93.2% in test [5]; 91.8% in [6]. Besides, the growth in test [7] was 95.9%; in [8], 89.8%; in test [9], 95.5%; in test [10] it was 100%.

Turning to `COc1ccccc1CNCCCN1C(=O)c2ccc3c4c(ccc(c24)C1=O)C(=O)N(CCCNCCCCNCCCN)C3=O`, the growth in [1] is -92.6% (active); in [2], -15.1% (active); in test [3], -91.8% (active); in test [4], 15%; in [5], -66.8% (active); in [6], 1.6% (active). The growth in [7] is 1.52% (active); in test [8], -55.9% (active); in test [9] it was -91.1% (active); in test [10] it was -70.8% (active).
